Inconclusive results are not listed. Where a call stands in place of a potency, no number is given. A number with no mark means an inactive call. Active and inactive are the calls of the source. Calls follow the shape of the dose curve; as a rule, active = well fitted cell-killing curve with a large enough effect in the repeat runs; inconclusive = weak or mixed curves, or effect the other way; inactive = flat fitted curve, though single readings scatter.
assay: cAMP Responsive Elements (CRE) small molecule agonists, cell-based qHTS assay: qHTS cell viability counter screen (AID 2060914); details: CRE-bla HEK293T viability, CellTiter-Glo luminescence, 5 h; series mostly up to 92.4 µM;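 also: viability read after 3 h of compound exposure; nearly all actives have a fitted effect of over 50% in size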
Text: National Center for Advancing Translational Sciences [NCATS]
Division of Preclinical Innovation [DPI]
U.S. Environmental Protection Agency [EPA]
National Institutes of Environmental Health Sciences [NIEHS]
National Toxicology Program [NTP]
U.S. Food and Drug Administration [FDA]
CREB (cyclic-AMP Responsive Element Binding Protein) is a cellular transcription factor. It binds to certain DNA sequences called cAMP Responsive Elements (CRE) and regulates the transcription of the genes. […] This cell line can be used to find agonists/antagonists of the cyclic AMP signaling pathway. The activation of the report gene under culture conditions can be detected by fluorescence intensity. This cell line has been used to screen the Tox21 10K compound library to identify agonists that induce oxidative stress. The cytotoxicity of the Tox21 compound library against the CRE-bla cell line was tested in parallel by measuring the cell viability using CellTiter-Glo assay (Promega, Madison, WI) in the same wells.
Tox21 Assay Protocol Summary:
CRE-bla Hek 293T cells were suspended in assay medium (DMEM containing 10% dialyzed FBS, 0.1 mM NEAA, 1 mM sodium pyruvate and 25 mM HEPES) and dispensed at 2,000 cells/5 uL /well into 1536-well black wall/clear bottom plates using a Multidrop Combi (ThermoFisher Scientific, Waltham, MA) dispenser. After the assay plates were incubated at 37 C/5% CO2 for 18 hrs, 23 nL of compounds dissolved in DMSO, positive controls or DMSO only was transferred to the assay plate by a pintool workstation (Kalypsys, San Diego, CA). After the plates were incubated at 37 C/5% CO2 for 3 hrs, 1 uL of LiveBLAzer B/G FRET substrate (Invitrogen, Carlsbad, CA) was added to each well using Bioraptr Flying Reagent Dispenser (FRD, Aurora Discovery, San Diego, CA). The plates were incubated at room temperature for 2 h, then fluorescence intensities were measured using an Envision plate reader (PerkinElmer, Shelton, CT) at Excitation 405nm, Emission 460nm and 530nm. The % activity was determined from the ratio of 460nm/530nm. For cell viability readout that measures cytotoxicity, 4 uL /well of CellTiter-Glo reagent was added into the assay plates using Bioraptr FRD. After 30 min incubation at room temperature, the luminescence intensity in the assay plates was measured using a ViewLux (PerkinElmer, Shelton, CT) plate reader.

SMILES	Potency	activity change, negative = cytotoxicity
Cc1ccc(C)cc1	inactive	–
C[C@@]12CCC[C@H]1[C@@H]1CC[C@H]3C[C@@H](O)CC[C@]3(C)[C@H]1CC2	inactive	–
O=Cc1ccccc1[N+](=O)[O-]	inactive	–
O=C(c1ccccc1)c1cccc(O)c1	inactive	–
CCOC(=S)SSC(=S)OCC	inactive	–
CCCCCCCCCCCCCCC(=O)NC(CO)CCCCCCCCCCCCCC (stereo not given)	inactive	–
Cc1nc2sccn2c(=O)c1CCN1CCC(=C(c2ccc(F)cc2)c2ccc(F)cc2)CC1	inactive	–
C/C=C1\C(=O)C[C@H]2[C@@H]3CCC4=CC(=O)CC[C@]4(C)[C@H]3CC[C@]12C	inactive	–
CCN(CC)c1ccc(C=O)c(O)c1	inactive	–
O=C(Cl)c1ccc(Cl)cc1Cl	inactive	–
CCCCCCCOC(=O)CCC	inactive	–
O=Cc1ccccc1C=O	inactive	–
CC1=C(C(=O)O)N2C(=O)[C@@H](NC(=O)[C@H](N)C3=CCC=CC3)[C@H]2SC1	inactive	–
CC(=O)OCC(=O)Nc1cc(C#N)cc(NC(=O)COC(C)=O)c1Cl	inactive	–
Oc1ccc(C(c2ccc(O)cc2)C(Cl)(Cl)Cl)cc1	inactive	–
CCCCOC(=O)CO	inactive	–
COc1c(Br)cc(Br)c(C)c1Br	inactive	–
NCC(=O)CCC(=O)O	inactive	–
CN(C)CCCN1c2ccccc2CCc2ccc(Cl)cc21	inactive	–
O=C(O)CCCl	inactive	–

SMILES	Potency	activity change, negative = cytotoxicity
O=C1OC(=O)c2c(Cl)c(Cl)c(Cl)c(Cl)c21	inactive	–
CC/C=C\CCCCCO	inactive	–
CCCSSCCC	inactive	–
CC1=NN(c2cc(S(=O)(=O)O)ccc2Cl)C(=O)C1N=Nc1ccccc1 (stereo not given)	inactive	–
O=[N+]([O-])c1cccc(Cl)c1	inactive	–
CCCCCCCC#N	inactive	–
CC/C(C)=N\O[Si](C)(O/N=C(\C)CC)O/N=C(\C)CC	inactive	–
COCCCN	inactive	–
CO[Si](CCCNCCC[Si](OC)(OC)OC)(OC)OC	inactive	–
Cc1ncc(CO)c(CN)c1O	inactive	–
CC(C)C(=O)Nc1cccc(C(F)(F)F)c1	inactive	–
O=C1OC2(c3ccccc31)c1cc(Br)c(O)c(Br)c1Oc1c2cc(Br)c(O)c1Br	inactive	–
Cc1ccc(/C=N/n2c(-c3ccccc3)csc2=S)cc1	inactive	–
Cc1nc2n(c(=O)c1CCN1CCC(c3noc4cc(F)ccc34)CC1)CCC[C@H]2O	–	4.41% [at 18.9 µM]
CCC=O	inactive	–
Nc1ccc2ccccc2c1S(=O)(=O)O	inactive	–
CN(C)CCC=C1c2ccccc2CCc2ccccc21	inactive	–
CC(=O)OC(C)(C)Cc1ccccc1	inactive	–
COCC(C)O (stereo not given)	inactive	–
O=C(CCCl)NCc1ccccc1	inactive	–

Source: PubChem BioAssay (Tox21)
